Source: PubChem BioAssay (NCATS)
Where “and” joins values, the source holds several entries; their conditions need not be identical. Equal entries are not always repeated. Records with an inconclusive call do not appear. Calls of active or inactive are those of the source. Unless noted, calls follow the shape of the dose curve; as a rule, active = well fitted curve in the direction sought with a large enough effect; inconclusive = small, poorly fitted or top-dose-only effect, or another doubt; inactive = no such curve, though single readings can be large; an effect the other way counts as inactive or inconclusive.

Columns and labels:
[1] = AP1 Signaling Pathway (AID 357; active = well fitted curve in either direction with a large enough effect, not every such curve was filed as active;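 also: ME-180 reporter cells stimulated with EGF at its EC50 level; % is scaled to controls: 0 for no effect and ±100 for the full control effect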)
Method in brief: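 Beta-lactamase reporter under AP-1 response element, ME-180 background. Stimulus: EC50 EGF. Compound exposure 5 h, 37 °C. Detection: CCF4, 2.5 h RT, 460/530 nm. Values: AC50 from titration.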

[2] = target: Cytochrome P450 1A2 (Homo sapiens) (UniProt P05177); assay: p450-cyp1a2 (AID 410; calls by dose curve;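 also: -100% = full effect of reference inhibitor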)
Method in brief: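 O-Demethylation of luciferin 6' methyl ether by human CYP1A2 is monitored as luciferase luminescence. Substrate sits at Km (100uM); enzyme is 20nM. Values are scaled to 57 uM furafylline as maximal inhibition.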

[3] = NFAT Signaling Pathway (AID 444; active = well fitted curve in either direction with a large enough effect, not every such curve was filed as active;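 also: carbachol stimulus at about its EC50 of 1 µM final; % is scaled to controls: 0 for no effect and ±100 for the full control effect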); conditions: Jurkat NFAT-bla M1, carbachol, beta-lactamase ratio, 5 h; at 38 µM (top of the series)
Method in brief: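 Jurkat cells carrying an NFAT-driven β-lactamase reporter and co-transfected muscarinic M1 receptor were treated with compound plus carbachol (1 uM final, an EC50 level) for 5 h at 37 °C. CCF4 loading followed for 1 h at RT; 460/530 nm ratio gave %activity.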

[4] = target: Glucocorticoid receptor (Homo sapiens) (UniProt P04150); assay: GR-GFP Redistribution (AID 450;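 active = compounds whose dose series gives a full or clear partial fitted curve of increased nuclear translocation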; also: potency is read from the fitted curve at half-maximal effect); conditions: U2OS GR-GFP nuclear translocation, laser cytometry, 2 h
[5] = target: Glucocorticoid receptor (Homo sapiens) (UniProt P04150); assay: GR-EFC Redistribution (AID 451; calls by dose curve; also: potency is read from the fitted curve at half-maximal effect); conditions: CHO-K1 GR-EFC translocation, beta-gal luminescence, 2 h
Method in brief: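 CHO-K1 cells stably expressing nuclear-localized β-gal enzyme acceptor and GR fused C-terminally to the enzyme donor fragment; ligand-driven nuclear translocation restores β-gal by complementation. Compounds titrated up to 46 uM final, 2 h at 37 °C; luminescence read.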

[6] = target: Mitogen-activated protein kinase 10 (Mus musculus) (UniProt Q61831); assay: JNK3 AlphaScreen Assay (AID 530; active = well fitted curve in either direction with a large enough effect, not every such curve was filed as active;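 also: kinase came from lysate of stimulated human HepG2 cells; signal reports phosphorylation of biotinylated GST-cJun 1-79 at Ser73 with 10 µM ATP; % is scaled to controls: 0 for no effect and ±100 for the full control effect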)
Method in brief: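 Phosphorylation of biotinylated GST-cJun(1-79) at Ser73 is measured by AlphaScreen proximity luminescence. Enzyme is JNK3 in HepG2 lysates activated with interleukin-1beta and tumor necrosis factor alpha; ATP is 10 uM final.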

[7] = target: 3',5'-cyclic-AMP phosphodiesterase 4B (Homo sapiens) (UniProt Q07343); assay: qHTS Assay for Inhibitors of PDE-IV (AID 607; active = well fitted activation curve with a large enough effect in the main read-out, with a control signal flat, not every such curve was filed as active; also: % of control where 0% means no effect)
Method in brief: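 Cell-based read-out of cAMP via a modified cyclic nucleotide-gated channel and membrane potential dye (535/590 nm) in HEK293 cells expressing PDE4 endogenously. Compounds tested up to 22.9 uM final; 100 uM RO 20-1724 reference.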

[8] = target: Cytochrome P450 2C9 (Homo sapiens) (UniProt P11712); assay: qHTS Assay for Inhibitors and Substrates of Cytochrome P450 2C9 (AID 883); also: % is scaled to controls: 0 for no effect and ±100 for the full control effect; nearly all actives have a fitted effect of over 60% in size
Method in brief: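 A luminogenic readout tracked human CYP2C9 (10nM) converting deoxyluciferin (100uM, at KM) in 25mM KPO4 during 60 min at 37C with regenerated NADPH. Values normalized to 57uM sulphaphenazole as complete inhibition.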

[9] = target: Cytochrome P450 2D6 (Homo sapiens) (UniProt P10635); assay: qHTS Assay for Inhibitors and Substrates of Cytochrome P450 2D6 (AID 891);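 also: luciferin methyl ether substrate demethylated by CYP2D6 with NADPH regeneration; % is scaled to controls: 0 for no effect and ±100 for the full control effect; nearly all actives have a fitted effect of over 60% in size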
Method in brief: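 Luminescent read-out of luciferin formed by 5 nM human CYP2D6 demethylating 30 uM Luciferin-ME EGE (Km level) over 60 min at room temperature after NADPH regeneration addition. Data normalized to full inhibition by 1.43 uM quinidine.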

[10] = target: Cytochrome P450 2C19 (Homo sapiens) (UniProt P33261); assay: qHTS Assay for Inhibitors and Substrates of Cytochrome P450 2C19 (AID 899); also: % is scaled to controls: 0 for no effect and ±100 for the full control effect; nearly all actives have a fitted effect of over 60% in size
Method in brief: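 NADPH-dependent conversion of Luciferin-H EGE (10uM, at KM) by 5nM enzyme in 50mM KPO4, 60 min at 37C following 10 min compound preincubation. Stopped with luciferin detection buffer; luminescence read after 20 min.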

[11] = qHTS Assay for Identification of Small Molecule Agonists for Thrombopoietin (TPO) Signaling Pathway (AID 917); also: % is scaled to controls: 0 for no effect and ±100 for the full control effect
Method in brief: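 First, Ba/F3 cells with human TPO receptor were held overnight without IL-3. Next, compounds and TPO (26 pM final) were added. After 24 hrs at 37 C, luciferase detection reagent was added and luminescence measured following 10 min at room temperature.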

[12] = target: Muscarinic acetylcholine receptor M1 (Rattus norvegicus) (UniProt P08482); assay: qHTS Assay for Antagonists of Acetylcholine Muscarinic M1 Receptor: Kinetic Measurement of Intracellular Calcium Response (AID 943);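 also: Fluo-4 calcium signal as peak divided by basal fluorescence over 4 min; nearly all actives have a fitted effect of over 75% in size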
Method in brief: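 Antagonism is measured as inhibition of the carbachol-evoked calcium rise in CHO cells transfected with rat M1. Cells are dye-loaded, exposed to compound for 10 min, then stimulated with 100 nM carbachol (EC80).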

[13] = target: Muscarinic acetylcholine receptor M1 (Rattus norvegicus) (UniProt P08482); assay: qHTS Assay for Antagonists of Acetylcholine Muscarinic M1 Receptor: Measurement of IP-One Response (AID 944); also: nearly all actives have a fitted effect of over 75% in size
Method in brief: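 Antagonist mode with rat M1 receptor transfected into CHO cells. Compound is added first for 10 min, carbachol at its EC80 follows for 30 min, and lysis reagents then allow TR-FRET detection of accumulated IP1.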

[14] = target: Pyruvate kinase (Leishmania mexicana) (UniProt Q27686); assay: qHTS Validation Assay for Inhibitors of Leishmania Mexicana Pyruvate Kinase (AID 945);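 also: 0% = DMSO only neutral control wells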
Method in brief: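 LmPYK E451W 0.2 nM; 0.5 mM PEP, 0.1 mM ADP, 7 mM MgCl2, 50 mM KCl, imidazole pH 7.2, 0.01% Tween 20, 0.05% BSA; 1 h RT; PKLight luminescence; DMSO-normalized.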

[15] = target: Pyruvate kinase PKM (Homo sapiens) (UniProt P14618); assay: qHTS Assay for Activators of Human Muscle Pyruvate Kinase (AID 954; active = well fitted curve in the direction sought with a large enough effect, not every such curve was filed as active;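 also: 0% = uninhibited enzyme and -100% = no enzyme or full thiadiazolimine inhibition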)
Method in brief: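 ATP production by PKM2 detected via luciferase luminescence after 1 h room-temperature reaction (0.1 nM enzyme, PEP at Km 0.5 mM, ADP 0.1 mM, pH 7.2 imidazole buffer). Inhibition scaled to no-enzyme control; activation referenced to 0.3 nM enzyme wells.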

[16] = target: Alpha-galactosidase (Coffea arabica) (UniProt Q42656); assay: Counterscreen for Glucocerebrosidase Inhibitors: qHTS Assay for Coffee Bean alpha-Galactosidase at pH 4.5 (AID 957);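 also: plate controls were enzyme alone for no effect and no enzyme for full effect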
Method in brief: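 Enzyme is added first (2 nM final), then compounds titrated from 0.7 nM to 77 uM, then 80 uM 4-methylumbelliferyl alpha-D-galactopyranoside; after 20 min at room temperature a pH 10 NaOH/glycine stop precedes fluorescence reading at 365/440 nm.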

[17] = target: Alpha-galactosidase A (Homo sapiens) (UniProt P06280); assay: Counterscreen for Glucocerebrosidase Inhibitors: qHTS Assay for Human alpha-Galactosidase at pH 4.5 (AID 992); also: 0% is about no effect
Method in brief: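 Fluorogenic 1536-well qHTS at pH 4.5 (citrate, Tween-20): 2 nM enzyme, 80 uM 4-MU-alpha-galactoside, 20 min room temperature, NaOH/glycine stop. Titration 0.7 nM to 77 uM, data normalized to no-enzyme and full-activity controls, Hill-fitted AC50.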

[18] = target: alpha-glucosidase (Oryza sativa, rice) (UniProt Q653V4); assay: Counterscreen for Glucocerebrosidase Inhibitors: qHTS Assay for Rice alpha-Glucosidase at pH 5.0 (AID 997);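 also: 0% = full activity with enzyme and -100% = basal without enzyme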
Method in brief: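 Endpoint fluorogenic assay at pH 5.0: compounds (0.7 nM to 77 uM) titrated against 4 nM rice enzyme and 400 uM 4-MU-alpha-glucoside for 20 min at room temperature; NaOH/glycine stop, read ex 365/em 440 nm, Hill-fitted AC50.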

[19] = target: Alpha-galactosidase (Coffea arabica) (UniProt Q42656); assay: Counterscreen for Glucocerebrosidase Inhibitors: qHTS Assay for Coffee Bean alpha-Galactosidase at pH 5.9 (AID 998);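 also: plate controls were uninhibited enzyme for no effect and no-enzyme basal signal for full effect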
Method in brief: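 In 50 mM citric acid pH 5.9 with 0.005% Tween-20, coffee bean enzyme hydrolyses 80 uM 4-MU alpha-D-galactopyranoside over 20 min at RT. Activity is normalized to controls; AC50 comes from Hill-modelled concentration-response data.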

[20] = Validation of Assay for Modulators of Lamin A Splicing (AID 1459; active = well fitted curve in the direction sought with a large enough effect in the signal ratio; the % refers to the signal ratio;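 also: cells exposed to compound for two days before reading; 0% is about no effect; ratio rise marks activators and ratio drop marks inhibitors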)
Method in brief: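 S3 HeLa cells stably expressing a lamin A-EGFP splicing minigene and DsRed2 were seeded at 600 cells/well in Opti-MEM with 2% FBS, pin-dosed, and incubated 48 hrs at 37 °C, 5% CO2. Laser-scanning cytometry (488 nm) gave GFP/RFP total intensity ratio.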

[21] = qHTS Assay for Lipid Storage Modulators (AID 1519; calls by dose curve); conditions: Drosophila S3 cells, BODIPY lipid droplet/cell ratio, laser cytometry, cells loaded with oleic acid
Method in brief: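 Cells seeded at 5,000 per well were treated with compounds over a concentration series and loaded with oleic acid (400 uM, as added). Lipid droplet fluorescence (488 nm excitation, 500-530 nm channel) was read by laser-scanning cytometry and normalized to 20 uM Triacsin C.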

[22] = target: DNA repair nuclease/redox regulator APEX1 (Homo sapiens) (UniProt P27695); assay: qHTS Validation Assay for Inhibitors of the Human Apurinic/apyrimidinic Endonuclease 1 (APE1) (AID 1705)
Method in brief: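 Human APE1 was preincubated with compound for 15 min at room temperature, then 50 nM (final) THF-abasic double-stranded DNA substrate bearing 5'-TAMRA and 3'-BHQ-2 was added. Incision-driven fluorescence rise (ex 525/em 598 nm) was read kinetically.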

Sequence of Cytochrome P450 1A2 (Homo sapiens) (P05177 whole entry, looked up): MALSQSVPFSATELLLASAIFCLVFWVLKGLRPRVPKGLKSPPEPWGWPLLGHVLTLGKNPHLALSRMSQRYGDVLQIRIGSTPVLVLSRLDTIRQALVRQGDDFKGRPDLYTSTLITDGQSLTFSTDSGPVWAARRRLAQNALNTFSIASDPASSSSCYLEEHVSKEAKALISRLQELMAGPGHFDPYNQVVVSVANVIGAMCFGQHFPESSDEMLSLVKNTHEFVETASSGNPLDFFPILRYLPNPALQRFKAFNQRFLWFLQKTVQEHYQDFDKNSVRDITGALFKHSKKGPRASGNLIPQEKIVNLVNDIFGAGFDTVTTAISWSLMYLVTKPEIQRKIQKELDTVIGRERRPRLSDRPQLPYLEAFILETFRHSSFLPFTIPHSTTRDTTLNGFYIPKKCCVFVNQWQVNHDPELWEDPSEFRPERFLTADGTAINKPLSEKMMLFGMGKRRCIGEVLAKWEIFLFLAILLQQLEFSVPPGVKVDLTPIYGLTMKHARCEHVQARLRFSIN
Sequence of Muscarinic acetylcholine receptor M1 (Rattus norvegicus) (P08482 whole entry, looked up): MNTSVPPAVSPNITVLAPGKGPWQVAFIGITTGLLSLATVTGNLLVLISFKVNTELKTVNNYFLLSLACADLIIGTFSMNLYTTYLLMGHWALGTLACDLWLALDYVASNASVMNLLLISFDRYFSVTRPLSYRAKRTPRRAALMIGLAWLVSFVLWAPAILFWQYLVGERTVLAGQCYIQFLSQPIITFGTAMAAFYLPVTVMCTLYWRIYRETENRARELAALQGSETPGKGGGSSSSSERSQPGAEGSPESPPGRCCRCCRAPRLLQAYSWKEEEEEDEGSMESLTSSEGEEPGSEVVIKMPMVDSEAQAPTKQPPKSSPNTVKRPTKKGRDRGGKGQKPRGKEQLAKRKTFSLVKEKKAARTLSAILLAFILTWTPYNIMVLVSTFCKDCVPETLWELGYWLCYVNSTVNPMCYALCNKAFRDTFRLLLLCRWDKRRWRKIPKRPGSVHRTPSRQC
Sequence of Alpha-galactosidase (Coffea arabica) (Q42656 whole entry, looked up): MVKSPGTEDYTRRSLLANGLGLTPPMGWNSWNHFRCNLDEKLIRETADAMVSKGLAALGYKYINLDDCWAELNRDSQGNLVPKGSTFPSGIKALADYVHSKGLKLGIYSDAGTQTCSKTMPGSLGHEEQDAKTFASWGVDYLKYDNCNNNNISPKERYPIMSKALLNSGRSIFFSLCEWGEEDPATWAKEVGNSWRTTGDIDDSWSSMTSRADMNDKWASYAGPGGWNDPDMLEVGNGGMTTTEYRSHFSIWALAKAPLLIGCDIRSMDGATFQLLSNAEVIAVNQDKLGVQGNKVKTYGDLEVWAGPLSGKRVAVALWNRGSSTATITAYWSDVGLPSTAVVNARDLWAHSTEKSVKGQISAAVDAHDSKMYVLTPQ
Sequence of 3',5'-cyclic-AMP phosphodiesterase 4B (Homo sapiens) (Q07343 whole entry, looked up): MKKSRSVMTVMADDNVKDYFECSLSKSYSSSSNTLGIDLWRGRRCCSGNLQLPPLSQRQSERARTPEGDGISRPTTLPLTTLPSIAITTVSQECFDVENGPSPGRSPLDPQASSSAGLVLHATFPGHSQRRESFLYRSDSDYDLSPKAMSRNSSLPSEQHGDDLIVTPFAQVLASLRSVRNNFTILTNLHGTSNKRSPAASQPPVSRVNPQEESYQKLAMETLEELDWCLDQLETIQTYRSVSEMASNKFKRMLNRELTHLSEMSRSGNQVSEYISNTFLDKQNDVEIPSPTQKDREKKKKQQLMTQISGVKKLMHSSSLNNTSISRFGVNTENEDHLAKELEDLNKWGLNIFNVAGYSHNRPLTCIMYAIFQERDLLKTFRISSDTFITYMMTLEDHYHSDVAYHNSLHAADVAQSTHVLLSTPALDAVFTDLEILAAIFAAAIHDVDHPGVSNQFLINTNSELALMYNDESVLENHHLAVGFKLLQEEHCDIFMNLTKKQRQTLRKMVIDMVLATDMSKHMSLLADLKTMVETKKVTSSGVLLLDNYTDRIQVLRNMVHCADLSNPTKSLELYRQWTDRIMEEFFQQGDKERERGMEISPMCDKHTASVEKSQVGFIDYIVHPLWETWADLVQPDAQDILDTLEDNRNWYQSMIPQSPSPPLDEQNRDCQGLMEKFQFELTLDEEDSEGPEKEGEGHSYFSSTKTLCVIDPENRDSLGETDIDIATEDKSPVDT
Sequence of Glucocorticoid receptor (Homo sapiens) (P04150 whole entry, looked up, the tested form may be a part): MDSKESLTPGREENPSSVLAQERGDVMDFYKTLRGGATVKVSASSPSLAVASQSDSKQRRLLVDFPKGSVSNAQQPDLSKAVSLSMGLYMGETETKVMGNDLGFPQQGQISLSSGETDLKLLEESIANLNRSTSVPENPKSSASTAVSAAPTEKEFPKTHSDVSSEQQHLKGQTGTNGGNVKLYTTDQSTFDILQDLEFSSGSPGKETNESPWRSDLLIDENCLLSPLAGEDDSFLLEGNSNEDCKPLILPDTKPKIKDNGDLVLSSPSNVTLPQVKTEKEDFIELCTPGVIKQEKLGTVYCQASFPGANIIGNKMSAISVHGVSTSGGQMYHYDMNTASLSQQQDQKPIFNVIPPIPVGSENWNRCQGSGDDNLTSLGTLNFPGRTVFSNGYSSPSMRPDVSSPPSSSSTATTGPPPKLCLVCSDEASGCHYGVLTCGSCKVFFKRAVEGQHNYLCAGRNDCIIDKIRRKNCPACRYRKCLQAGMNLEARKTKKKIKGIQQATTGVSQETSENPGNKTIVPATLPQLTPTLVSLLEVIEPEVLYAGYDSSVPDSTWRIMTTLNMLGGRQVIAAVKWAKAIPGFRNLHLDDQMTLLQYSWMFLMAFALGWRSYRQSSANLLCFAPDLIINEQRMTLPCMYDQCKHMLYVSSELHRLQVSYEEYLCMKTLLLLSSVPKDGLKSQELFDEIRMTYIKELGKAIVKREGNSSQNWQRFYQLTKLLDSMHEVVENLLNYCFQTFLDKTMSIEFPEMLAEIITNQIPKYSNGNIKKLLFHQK
Sequence of Pyruvate kinase PKM (Homo sapiens) (P14618 whole entry, looked up): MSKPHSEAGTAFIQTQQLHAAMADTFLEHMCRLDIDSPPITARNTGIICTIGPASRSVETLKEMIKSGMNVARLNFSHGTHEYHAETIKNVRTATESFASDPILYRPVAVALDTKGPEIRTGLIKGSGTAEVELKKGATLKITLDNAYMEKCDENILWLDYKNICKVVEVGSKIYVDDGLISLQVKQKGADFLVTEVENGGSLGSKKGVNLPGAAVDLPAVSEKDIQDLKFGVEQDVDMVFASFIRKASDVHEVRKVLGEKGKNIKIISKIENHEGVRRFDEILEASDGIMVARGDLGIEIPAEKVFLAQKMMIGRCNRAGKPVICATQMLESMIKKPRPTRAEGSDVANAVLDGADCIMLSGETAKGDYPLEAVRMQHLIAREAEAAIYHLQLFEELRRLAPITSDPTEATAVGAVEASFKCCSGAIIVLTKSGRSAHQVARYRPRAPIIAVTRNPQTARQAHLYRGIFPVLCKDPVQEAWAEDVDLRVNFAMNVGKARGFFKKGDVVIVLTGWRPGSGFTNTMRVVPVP
Sequence of Alpha-galactosidase A (Homo sapiens) (P06280 whole entry, looked up): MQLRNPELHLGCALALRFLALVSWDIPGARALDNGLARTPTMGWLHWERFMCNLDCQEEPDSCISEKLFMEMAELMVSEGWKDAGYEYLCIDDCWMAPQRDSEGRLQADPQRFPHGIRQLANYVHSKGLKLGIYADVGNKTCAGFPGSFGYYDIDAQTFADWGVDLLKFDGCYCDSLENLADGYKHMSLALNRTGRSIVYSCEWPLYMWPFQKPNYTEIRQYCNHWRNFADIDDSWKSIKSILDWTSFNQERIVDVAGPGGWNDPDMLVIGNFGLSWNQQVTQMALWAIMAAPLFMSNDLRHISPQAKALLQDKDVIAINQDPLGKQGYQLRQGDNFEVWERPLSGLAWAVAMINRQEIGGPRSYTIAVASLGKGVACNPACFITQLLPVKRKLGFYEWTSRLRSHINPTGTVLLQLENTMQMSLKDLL
Sequence of Cytochrome P450 2C19 (Homo sapiens) (P33261 whole entry, looked up): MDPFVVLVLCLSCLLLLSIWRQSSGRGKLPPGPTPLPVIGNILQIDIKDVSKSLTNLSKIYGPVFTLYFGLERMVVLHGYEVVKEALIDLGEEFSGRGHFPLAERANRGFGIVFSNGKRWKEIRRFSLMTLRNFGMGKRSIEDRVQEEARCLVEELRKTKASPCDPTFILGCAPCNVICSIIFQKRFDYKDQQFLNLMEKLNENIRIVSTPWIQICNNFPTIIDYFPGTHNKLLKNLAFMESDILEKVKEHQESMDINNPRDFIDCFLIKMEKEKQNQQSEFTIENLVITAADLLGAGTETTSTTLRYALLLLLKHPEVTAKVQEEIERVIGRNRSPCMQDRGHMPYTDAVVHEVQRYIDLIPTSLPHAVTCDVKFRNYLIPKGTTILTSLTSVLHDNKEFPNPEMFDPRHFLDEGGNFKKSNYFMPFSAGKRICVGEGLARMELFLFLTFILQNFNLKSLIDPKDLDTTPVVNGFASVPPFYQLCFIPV
Sequence of Cytochrome P450 2C9 (Homo sapiens) (P11712 whole entry, looked up): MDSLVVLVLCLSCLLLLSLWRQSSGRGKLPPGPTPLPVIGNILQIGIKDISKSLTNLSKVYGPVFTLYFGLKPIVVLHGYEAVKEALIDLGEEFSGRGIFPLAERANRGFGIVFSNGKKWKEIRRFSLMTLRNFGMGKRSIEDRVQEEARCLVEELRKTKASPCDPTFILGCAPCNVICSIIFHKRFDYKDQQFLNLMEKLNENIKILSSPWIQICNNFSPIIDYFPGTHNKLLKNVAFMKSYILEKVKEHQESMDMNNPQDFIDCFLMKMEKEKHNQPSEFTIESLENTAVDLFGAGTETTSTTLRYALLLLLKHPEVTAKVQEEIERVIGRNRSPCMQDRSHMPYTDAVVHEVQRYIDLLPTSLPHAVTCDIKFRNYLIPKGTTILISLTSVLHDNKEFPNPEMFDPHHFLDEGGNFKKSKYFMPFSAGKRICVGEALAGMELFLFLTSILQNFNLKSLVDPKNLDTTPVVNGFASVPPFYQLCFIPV

N[C@H](CCCCCP(=O)(O)O)C(=O)O
-15.1%: max response ([21]; measured here: lipid channel max response)
inactive: outcome [1] | Potency [2] | activity change, negative = inhibition [3] 7.92% and -0.366% | Potency [4] > 46 µM | Potency [5] > 46 µM | outcome [6] | Potency [7] | Potency [8] | Potency [9] | Potency [10] | outcome [11] | Potency [12] | Potency [13] | outcome [14] | outcome [15] | outcome [16] | outcome [17] | outcome [18] | outcome [19] | outcome [20] | activity change, negative = inhibition ([21]; at 57.5 µM (top of the series)) -3.15% | Potency [22]
-11.8%: max response ([21]; measured here: cell count channel max response)
